Results from PubChem BioAssay.
Activity calls are given as the source filed them.

Columns and labels:
[1] = tested on: Plasmodium falciparum Sir2 (PF13_0152, Sir2A); test: pfSir2 binders on small-molecule microarrays, primary screen, biochemical, small-molecule microarray, 635 nm fluorescence (AID 1098); settings: small-molecule microarray binding, fluorescence 635 nm; higher = more signal;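 also: score merges spot fluorescence intensity with its signal-to-noise ratio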
[2] = small-molecule microarray binders of probe aDKK1, primary screen, biochemical, biotinylated probe, 635/667 nm fluorescence (AID 1099); settings: higher = more signal;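 also: score merges 667nm spot fluorescence with signal to noise across triplicate slides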
[3] = small-molecule microarray binders of probe aCHRDL2, primary screen, biochemical, biotinylated probe, 635/667 nm fluorescence (AID 1100); settings: higher = more signal
[4] = splicing luciferase reporter signal modulators, primary screen, spliceosome inhibition project, cell-based, HEK293, splice +/- reporter (AID 1101); settings: luminescence, 24 h, higher = more signal, called active from +8 up or from −8 down;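 also: HEK293 cells carrying a splicing-competent luciferase reporter gene; test concentration not given here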
[5] = target: Fibroblast growth factor 10 (Homo sapiens) (UniProt O15520); test: FGF10 binders on small-molecule microarrays, primary screen, biochemical, small-molecule microarray, 635 nm fluorescence (AID 1102); settings: FGF10 binding, fluorescence 635 nm, higher = more signal
Chain of Fibroblast growth factor 10 (Homo sapiens) (O15520 whole entry, looked up): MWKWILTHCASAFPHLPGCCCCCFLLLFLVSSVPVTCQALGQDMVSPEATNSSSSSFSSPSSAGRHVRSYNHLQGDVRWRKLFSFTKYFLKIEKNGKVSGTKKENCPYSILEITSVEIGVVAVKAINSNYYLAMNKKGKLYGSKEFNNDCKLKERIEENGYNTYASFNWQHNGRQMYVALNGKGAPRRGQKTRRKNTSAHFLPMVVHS

[6] = tested on: glycogen synthase kinase-3 (GSK3A per assay name; protocol says GSK3B); test: GSK3 binders on small-molecule microarrays, primary screen, biochemical, small-molecule microarray, 635 nm fluorescence, GSK3A (AID 1103); settings: small-molecule microarray binding, fluorescence 635 nm; higher = more signal; also: the record names both GSK3A and GSK3B
[7] = target: Epidermal growth factor receptor (Homo sapiens) (UniProt P00533); test: EGFR binders on small-molecule microarrays, primary screen, biochemical, small-molecule microarray, 635 nm fluorescence (AID 1104); settings: EGFR binding, higher = more signal;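 also: score merges 667 nm emission intensity with spot signal to noise over triplicate slides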
Chain of Epidermal growth factor receptor (Homo sapiens) (P00533 whole entry, looked up): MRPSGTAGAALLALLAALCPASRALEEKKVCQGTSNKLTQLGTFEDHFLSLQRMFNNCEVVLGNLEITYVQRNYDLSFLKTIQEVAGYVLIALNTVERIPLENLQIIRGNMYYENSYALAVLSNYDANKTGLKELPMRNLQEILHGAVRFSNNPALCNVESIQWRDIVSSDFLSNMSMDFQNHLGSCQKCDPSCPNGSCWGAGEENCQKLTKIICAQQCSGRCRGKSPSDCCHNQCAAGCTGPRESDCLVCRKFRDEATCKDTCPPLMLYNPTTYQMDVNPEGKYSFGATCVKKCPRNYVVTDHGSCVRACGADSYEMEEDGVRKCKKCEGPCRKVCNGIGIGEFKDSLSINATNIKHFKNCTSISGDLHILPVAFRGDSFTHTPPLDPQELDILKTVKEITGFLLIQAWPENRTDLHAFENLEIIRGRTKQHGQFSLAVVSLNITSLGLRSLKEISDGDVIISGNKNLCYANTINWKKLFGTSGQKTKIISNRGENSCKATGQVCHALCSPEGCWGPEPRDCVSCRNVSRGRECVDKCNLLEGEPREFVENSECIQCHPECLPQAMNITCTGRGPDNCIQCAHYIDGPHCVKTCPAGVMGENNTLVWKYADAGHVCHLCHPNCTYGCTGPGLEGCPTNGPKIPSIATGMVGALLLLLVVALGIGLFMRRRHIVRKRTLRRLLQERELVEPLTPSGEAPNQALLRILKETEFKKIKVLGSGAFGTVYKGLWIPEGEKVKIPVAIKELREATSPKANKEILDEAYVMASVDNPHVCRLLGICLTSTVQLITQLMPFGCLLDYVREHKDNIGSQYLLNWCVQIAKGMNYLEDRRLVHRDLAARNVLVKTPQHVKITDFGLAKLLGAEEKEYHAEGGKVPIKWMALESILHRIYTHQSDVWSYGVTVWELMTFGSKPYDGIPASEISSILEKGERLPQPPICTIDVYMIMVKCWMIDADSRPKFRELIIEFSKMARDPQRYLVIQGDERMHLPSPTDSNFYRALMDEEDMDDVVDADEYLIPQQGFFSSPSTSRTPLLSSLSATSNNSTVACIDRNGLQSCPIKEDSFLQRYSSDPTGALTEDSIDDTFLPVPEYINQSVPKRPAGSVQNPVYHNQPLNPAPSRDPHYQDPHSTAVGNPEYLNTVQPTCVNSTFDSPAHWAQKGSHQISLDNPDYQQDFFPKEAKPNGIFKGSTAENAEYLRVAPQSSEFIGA

[8] = target: Follistatin-related protein 3 (Homo sapiens) (UniProt O95633); test: FSTL3 binders on small-molecule microarrays, primary screen, biochemical, small-molecule microarray, 635 nm fluorescence (AID 1105); settings: FSTL3 binding, higher = more signal;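 also: score merges emission near 667 nm and signal to noise per printed spot across three slides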
Chain of Follistatin-related protein 3 (Homo sapiens) (O95633 whole entry, looked up): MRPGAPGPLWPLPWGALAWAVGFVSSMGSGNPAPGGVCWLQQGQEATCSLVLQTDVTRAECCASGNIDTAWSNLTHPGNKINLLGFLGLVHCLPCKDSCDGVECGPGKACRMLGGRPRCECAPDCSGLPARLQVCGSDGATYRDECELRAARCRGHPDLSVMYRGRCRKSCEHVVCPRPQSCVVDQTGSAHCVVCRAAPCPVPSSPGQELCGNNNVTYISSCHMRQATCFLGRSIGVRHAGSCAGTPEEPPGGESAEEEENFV

[9] = target: Dickkopf-related protein 1 (Homo sapiens) (UniProt O94907); test: DKK1 binders on small-molecule microarrays, primary screen, biochemical, small-molecule microarray, 635 nm fluorescence scan (AID 1106); settings: DKK1 binding, higher = more signal;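 also: score merges emission near 667 nm with signal to noise over three replicate slides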
Chain of Dickkopf-related protein 1 (Homo sapiens) (O94907 whole entry, looked up): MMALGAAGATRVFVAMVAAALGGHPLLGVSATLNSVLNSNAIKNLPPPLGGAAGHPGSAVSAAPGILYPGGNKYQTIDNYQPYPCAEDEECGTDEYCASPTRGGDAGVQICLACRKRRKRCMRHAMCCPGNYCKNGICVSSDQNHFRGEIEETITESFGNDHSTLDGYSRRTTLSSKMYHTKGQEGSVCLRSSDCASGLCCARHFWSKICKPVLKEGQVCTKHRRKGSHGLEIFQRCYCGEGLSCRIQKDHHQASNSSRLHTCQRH

[10] = tested on: Inhibin beta A chain (activin A); test: INHBA (activin A) binders on microarrays, primary screen, biochemical, small-molecule microarray, 635 nm fluorescence scan (AID 1107); settings: small-molecule microarray binding, higher = more signal;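 also: mouse activin A protein probed at 4.33 µg/mL on printed slides; score merges bound-protein fluorescence near 667 nm with spot signal-to-noise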
[11] = tested on: Human papillomavirus type 1a protein E7 (residues 44-93); test: HPV1a E7 fragment binders on microarrays, primary screen, biochemical, small-molecule microarray, residues 44-93, 635 nm fluorescence (AID 1108); settings: small-molecule microarray binding, fluorescence 635 nm; higher = more signal;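 also: E7 fragment applied at 1 µg/mL in TBST for 1 h at 4 C; score combines spot fluorescence with its signal to noise ratio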
[12] = modulators of HCV replicon luciferase signal, primary screen, HCV replication inhibitor project, Huh7 cells, luciferase reporter (AID 1109); settings: 48 h, higher = more signal;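 also: huh7 hepatoma cells harbouring a luciferase neomycin HCV replicon reporter; luciferase luminescence as measure of HCV replicon replication; test concentration not given here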
[13] = target: Left-right determination factor 2 (Homo sapiens) (UniProt O00292); test: LEFTY2 binders on small-molecule microarrays, primary screen, biochemical, small-molecule microarray, 635 nm fluorescence scan (AID 1110); settings: LEFTY2 binding, higher = more signal
Chain of Left-right determination factor 2 (Homo sapiens) (O00292 whole entry, looked up): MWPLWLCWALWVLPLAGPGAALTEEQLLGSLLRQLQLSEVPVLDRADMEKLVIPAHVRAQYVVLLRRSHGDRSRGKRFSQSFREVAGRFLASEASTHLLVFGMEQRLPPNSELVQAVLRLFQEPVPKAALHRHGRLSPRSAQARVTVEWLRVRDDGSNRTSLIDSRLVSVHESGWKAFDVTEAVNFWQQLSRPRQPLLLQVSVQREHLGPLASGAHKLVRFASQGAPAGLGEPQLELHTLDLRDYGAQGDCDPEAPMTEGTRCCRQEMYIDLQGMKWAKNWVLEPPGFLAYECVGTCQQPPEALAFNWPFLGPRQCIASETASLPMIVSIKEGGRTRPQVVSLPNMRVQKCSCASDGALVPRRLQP

[14] = target: Calmodulin-1 (Homo sapiens) (UniProt P0DP23); test: CALM1 binders on microarrays, EGTA buffer, profiling panel, biochemical, small-molecule microarray, Cy5-labelled CALM1 (AID 1111); settings: Cy5-CALM1 binding fluorescence, higher = more signal;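 also: labelled calmodulin applied in Tris saline Tween buffer holding calcium plus EGTA and DTT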
[15] = target: Calmodulin-1 (Homo sapiens) (UniProt P0DP23); test: calcium-bound CALM1 binders on microarrays, profiling panel, artefact control for SMM control-protein annotation, biochemical, small-molecule microarray, Cy5-labelled CALM1, plus calcium (AID 1112); settings: Cy5-CALM1 binding fluorescence, higher = more signal;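 also: score merges spot fluorescence with signal to noise from triplicate slides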
[16] = small-molecule microarray binders of probe aWnt5a, primary screen, biochemical, biotinylated probe, 635/667 nm fluorescence (AID 1113); settings: higher = more signal;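 also: score merges 667 nm fluorescence intensity with signal-to-noise per printed feature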
[17] = small-molecule microarray binders of probe aShh, primary screen, biochemical, biotinylated probe, 635/667 nm fluorescence (AID 1114); settings: higher = more signal;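 also: probe is biotin-labelled aShh protein from a stem cell growth factor screen; measures binding of labelled protein to compounds printed on the slide; score merges feature fluorescence at 667 nm with signal-to-noise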
[18] = small-molecule microarray binders of probe aNog, primary screen, biochemical, biotinylated probe, 635/667 nm fluorescence (AID 1115); settings: higher = more signal;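 also: probe is biotinylated aNog protein used at 0.15 µg/mL for 1 h at 4 C; z-score combines 667 nm fluorescence of each spot with its signal to noise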
[19] = target: Torsin-1A-interacting protein 1 (Homo sapiens) (UniProt Q5JTV8); test: LAP1 binders from COS7 cell lysate, primary screen, small-molecule microarray, 635/667 nm fluorescence (AID 1116); settings: COS7-hLAP1 lysate binding, 635 nm fluorescence, higher = more signal
Chain of Torsin-1A-interacting protein 1 (Homo sapiens) (Q5JTV8 whole entry, looked up): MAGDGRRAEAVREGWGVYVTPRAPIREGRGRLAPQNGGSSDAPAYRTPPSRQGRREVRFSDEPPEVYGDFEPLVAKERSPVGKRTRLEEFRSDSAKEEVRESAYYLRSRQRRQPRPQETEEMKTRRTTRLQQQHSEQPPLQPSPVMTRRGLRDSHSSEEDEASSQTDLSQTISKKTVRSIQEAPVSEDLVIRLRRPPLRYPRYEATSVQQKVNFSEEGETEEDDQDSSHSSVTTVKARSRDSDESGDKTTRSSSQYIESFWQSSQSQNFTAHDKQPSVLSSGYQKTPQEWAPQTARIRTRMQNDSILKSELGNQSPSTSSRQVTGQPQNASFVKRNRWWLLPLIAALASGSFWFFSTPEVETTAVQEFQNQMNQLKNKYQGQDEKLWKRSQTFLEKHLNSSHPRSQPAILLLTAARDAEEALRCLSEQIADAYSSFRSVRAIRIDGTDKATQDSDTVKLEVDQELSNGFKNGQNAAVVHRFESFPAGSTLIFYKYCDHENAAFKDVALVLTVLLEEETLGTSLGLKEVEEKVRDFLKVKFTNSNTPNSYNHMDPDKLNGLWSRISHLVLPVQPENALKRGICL

[20] = target: Alpha-bungarotoxin (Bungarus multicinctus) (UniProt P60615); test: alpha-bungarotoxin binders on microarray, profiling panel, artefact control for SMM control protein annotation, biochemical, small-molecule microarray, Alexa647 label, 635/667 nm fluorescence (AID 1117); settings: alpha-BTX-A647 binding fluorescence, higher = more signal
Chain of Alpha-bungarotoxin (Bungarus multicinctus) (P60615 whole entry, looked up): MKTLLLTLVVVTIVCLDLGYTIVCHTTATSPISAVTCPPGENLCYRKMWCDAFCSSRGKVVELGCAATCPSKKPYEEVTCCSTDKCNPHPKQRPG

| SMILES | composite z-score [1] | composite z-score [2] | composite z-score [3] | z-score [4] | composite z-score [5] | composite z-score [6] | composite z-score [7] | composite z-score [8] | composite z-score [9] | composite z-score [10] | composite z-score [11] | z-score [12] | composite z-score [13] | composite z-score [14] | composite z-score [15] | composite z-score [16] | composite z-score [17] | composite z-score [18] | composite z-score [19] | composite z-score [20] |
| --- | --- | --- | --- | --- | --- | --- | --- | --- | --- | --- | --- | --- | --- | --- | --- | --- | --- | --- | --- | --- |
| COC(=O)[C@H](C)NC(=O)CCC1CC(OC(=O)NCc2cccc3ccccc23)CC2(CCCC(COC(=O)NCCc3ccccc3OC)O2)O1 (stereo not given in full) | 0.906 | -0.0471 | -0.433 | -0.105 (inactive) | 1.23 | 1.12 | 0.454 | 1.25 | 0.686 | -0.267 | 1.39 | -0.314 | 0.621 | 0.75 | -0.37 | -0.15 | 0.0141 | 0.0356 | 0.787 | 0.638 |
| CC(CCN1CCCCc2nc(C)c(C)cc21)=NOC[C@@H](O)[C@H]1O[C@@H]2OC(C)(C)O[C@@H]2[C@H]1O | 0.577 | -0.32 | -1.02 | 0.595 (inactive) | 0.313 | 0.397 | 0.774 | 0.718 | 0.874 | -0.0196 | -0.902 | 0.0388 | 1.39 | -0.554 | -1.3 | -0.124 | -0.0626 | 0.0254 | -0.219 | 0.969 |
| CC1(C)O[C@H]2OC([C@H](O)CON3C(=O)c4ccccc4C3=O)[C@H](O)[C@H]2O1 (stereo not given in full) | -0.0933 | -0.467 | -0.562 | 0.105 (inactive) | 0.0612 | 0.0618 | 0.237 | 0.205 | 0.46 | -0.582 | -0.0928 | -0.585 | 0.244 | -0.494 | -0.539 | -0.109 | -0.27 | -0.218 | -0.1 | -0.0472 |
| CC(C)=NOC(C)CN1CCCc2nc(C)c(C)cc21 (stereo not given) | 1.19 | -0.446 | -0.696 | 0.484 (inactive) | 0.809 | 1.1 | 0.697 | 1.16 | 0.63 | 0.206 | 1.17 | 0.302 | 0.75 | -0.291 | -0.869 | -0.0718 | 0.214 | -0.0809 | -0.0182 | 0.32 |
| CO[C@@H]1COC(=O)[C@H](COCc2ccccc2)NC(=O)CC=C[C@@H](C)[C@H](OC)COC(=O)[C@@H](C)NC(=O)CC=C[C@H]1C | 1.57 | -0.556 | -0.97 | 0.0772 (inactive) | 0.0278 | -0.314 | 0.378 | 0.754 | 1.16 | 1.84 | -0.747 | -0.536 | 0.583 | -1.78 | -2.61 | -0.18 | 0.0062 | -0.643 | 0.343 | -1.31 |
| CO[C@H]1COC(=O)CCC[C@H](C)[C@H](OC)COC(=O)CC=C[C@@H]1C | 1.49 | -0.427 | -0.931 | -1.39 (inactive) | -0.0317 | 0.0951 | 0.822 | 1.04 | 0.872 | 1.43 | -1.46 | -1.34 | 0.804 | -0.294 | -1.2 | -0.156 | -0.138 | -0.258 | 0.307 | -0.0936 |
| COc1ccc(COC(=O)NN=C2C[C@@H](O)[C@@H](O)[C@@H]3[C@@H]4C(=O)N(c5cccc(Oc6ccccc6)c5)C(=O)[C@@H]4CC[C@H]23)cc1 | 0.328 | 0.543 | 1.2 | -1.27 (inactive) | -0.0908 | -0.944 | -0.479 | -0.226 | -0.767 | 0.212 | -0.0321 | -1.46 | -0.35 | 0.0317 | 0.176 | -0.215 | -0.2 | -0.336 | 0.215 | 0.971 |
| OC[C@H]1O[C@H](C#Cc2ccccc2)C=C[C@@H]1O | 0.721 | -0.301 | -0.385 | 0.072 (inactive) | 0.194 | 0.356 | 0.506 | 0.546 | 0.546 | 0.408 | 0.0191 | -0.125 | 0.484 | -0.12 | -0.644 | 0.0251 | 0.0141 | -0.0125 | -0.0177 | 0.42 |
| CO[C@@H]1C=CCC(=O)N[C@@H](C)C(=O)OC[C@@H](NS(=O)(=O)c2ccc(C)cc2)[C@H](C)C=CCC(=O)OC[C@H]1C | -0.401 | -0.298 | -0.748 | -0.275 (inactive) | 0.238 | -0.0731 | 0.329 | 0.828 | 0.359 | 0.976 | -0.844 | 0.46 | 0.957 | -0.062 | -0.417 | -0.18 | 0.0442 | -0.0116 | -0.159 | -0.135 |
| COC(=O)[C@@H]1CC[C@H](C)[C@@H](c2ccc(Br)cc2)N1C(=O)C(F)(F)F | -0.324 | -0.215 | -0.174 | -0.0429 (inactive) | -0.329 | -0.657 | 0.0496 | -0.324 | -0.144 | 0.237 | -1.1 | -0.317 | 0.179 | -0.257 | 0.137 | -0.226 | -0.476 | -0.127 | -0.287 | 0.263 |
| CCN1C(=O)[C@H]2[C@H]3[C@H](O)[C@H](O)CC(=NO[C@@H](C)c4cc(-c5c(C)cc(C)cc5C)no4)[C@@H]3CC[C@H]2C1=O | 0.808 | 0.101 | -0.239 | -0.111 (inactive) | 0.841 | 1.24 | 0.451 | 1.18 | 0.647 | -0.989 | 1.02 | -0.946 | 0.685 | 0.224 | -0.525 | -0.0799 | -0.0146 | -0.177 | 0.952 | 1.02 |
| CON=C(C)CCC(=O)OC[C@H]1O[C@H](C#Cc2ccccc2)C=C[C@@H]1Oc1ccc(C)cc1 | 0.699 | 0.0281 | -0.22 | 0.825 (inactive) | 0.19 | -0.252 | 0.252 | 0.407 | 0.572 | 0.719 | 0.247 | -3.53 | 0.395 | -0.118 | -0.545 | -0.0924 | -0.0709 | 0.0369 | 0.571 | 0.35 |
